Hit rate of the full screen: of about 48,000 compounds, about 13,000 (27%) showed an effect of 50% or more. The list shows a part of the results.
test system: Wolbachia pipientis; test: Anti-Wolbachia Cell-Based Screen; assay type: functional; set-up: scale not given: in the data most compounds retested in dose-response had high values; conditions: 5 µM

SMILES | Percent Effect [%]
Cc1nc(CN2C(=O)CC[C@@H]3[C@H]2CCN3C(=O)c2ccc[nH]2)cs1 | -9.626
O=C(O)C(F)(F)F.c1cc(CNCC2Cn3nncc3CO2)co1 (configuration not stated) | -8.195
CC(NC(=O)Nc1nccs1)c1ccc(S(C)(=O)=O)cc1 (configuration not stated) | 7.495
CC(C)C1CN(S(=O)(=O)N(C)C)CCCN1Cc1ccc(F)cc1 (configuration not stated) | 3.4
OCc1csc(N2CCCC(COc3cccc(F)c3)C2)n1 (configuration not stated) | 96.77
COc1ccc(C(=O)N(CCO)Cc2ccccc2)c(OC)n1 | 150.7
Cc1ncccc1OC1(C(=O)NCc2noc(C(C)C)n2)CCNCC1 | -7.244
Cc1ccc(C(=O)NC2CCN(C)CC2)cc1N(C)S(C)(=O)=O | 12.36
O=C(NC1CCCCC1)N1C[C@H]2CN(c3cnccn3)C[C@@]2(C(=O)O)C1 | -17.1
Cc1noc(C2CCC3(CCN(C(=O)c4cnn(C)c4)CC3)O2)n1 (configuration not stated) | 95.88
COCC(=O)NC[C@H]1CC[C@H](c2nnc(-c3cccnc3)o2)CC1 | 199.6
COc1ccc(C)cc1-n1cnnc1C1CCOCC1 | 1.298
Cc1cc(F)ccc1S(=O)(=O)N1CCN(C)Cc2ccccc21 | -7.823
CCN1CCCC1CNCc1cc2cc(C)c(C)cc2[nH]c1=O (configuration not stated) | 108.5
COc1ccc(CNCc2c(C)nc3sc(C)cn23)c(OC)c1OC | 49.47
CCc1cc(NCCNC(=O)c2cccnc2)n2nc(C)c(C)c2n1 | 18.31
O=C1C(Sc2nc(=O)ccn2C2CC2)CCN1c1ccccc1 (configuration not stated) | -7.516
CCn1nc2c(cc1=O)CN(CCOc1ccc(C#N)cc1)CC2 | 2.029
O=S(=O)(NCC1CCN(c2cnccn2)CC1)C1CC1 | 99.54
CN(C)C(=O)NC1COC2(CCN(Cc3nccn3C)CC2)C1 (configuration not stated) | 15.08
O=C(OCCNc1ncccn1)c1ccc(Br)s1 | -22.12
c1ccc2sc(NCC3(N4CCOCC4)CCSC3)nc2c1 (configuration not stated) | 0.766

SMILES | Percent Effect [%]
CC(C(=O)NCc1ccc(N2CCNC(=O)C2)cc1)n1cncn1 (configuration not stated) | -3.383
CCc1nc(CN2CCCC(NCc3cnn(C(C)(C)C)c3)C2)no1 (configuration not stated) | -2.673
Cc1nc2cc(=O)[nH]n2c(C)c1CC(=O)NC(C)C | 6.511
O=C(NC1CCCCC1)[C@H]1CNC[C@@H](COc2cccnc2)C1 | 11.4
CNC(=O)[C@@H](C1CCCCC1)N1CCC[C@H]1C(=O)N(C)CCN(C)C.Cl.Cl | 6.649
O=C(C1CCS(=O)(=O)C1)N1CCN(c2cnccn2)CC1 (configuration not stated) | -8.289
CN1CC(=O)N(c2cccnc2)Cc2c(NC3CC3)ncnc21 | 103.4
Cc1nn(C)cc1-c1nn2c(C(F)(F)F)nnc2s1 | 115.5
CN1CCCC(Cc2cncc(C(=O)NCC3CC3)c2)C1 (configuration not stated) | -7.268
Cc1nc(CCN)cc(N2CCOc3ccc(Cl)cc3C2)n1 | 10.69
CCn1nc(C)c(CNCCn2cc(C)cn2)c1C | -3.614
Cc1ccc(-n2nnc(CC(=O)N3CCOCC3)c2C)cc1 | -5.261
CC(C)c1nn(C)c(N(C)C)c1CNCCC(=O)NC1CCCC1 | -3.602
CCc1ncc(C(=O)N2CCN(C(=O)COc3ccccc3)CC2)cn1 | 3.835
CCC(C)N(Cc1sccc1C)C(=O)c1ccc2cccnc2n1 (configuration not stated) | 114.4
Cn1nnc2c1C(COCC1CC1)CN(C(=O)CC1=CCCCC1)C2 (configuration not stated) | -19.61
CCc1c(O)nc(SCC(=O)Nc2ccccc2)n(C(C)CC)c1=O (configuration not stated) | -0.04082
Cc1ccc(Cl)cc1N1CCC(CNC(=O)CC(F)(F)F)C1 (configuration not stated) | -9.569
COC(=O)C1CCN(CC2(c3ccc(C)cn3)CCNCC2)CC1 | -5.791
Cn1cnnc1C1CCCN(C(=O)NCCCn2cccn2)C1 (configuration not stated) | 106.2
FC(F)(F)c1ccc(-c2c[nH]c([C@@H]3COCCN3)n2)cc1 | -4.53
O=C(O)C1(Cc2cccc(-c3ccc(F)cc3)c2)CCOCC1 | 105.2

SMILES | Percent Effect [%]
c1ccc(-c2cnc(CNC3CCCN(c4cccnn4)C3)o2)cc1 (configuration not stated) | -8.343
Cc1cc(NC(=O)N2CCN(C)CC2C)n(C(C)(C)C)n1 (configuration not stated) | -1.035
Cc1cc(N2CCOCC2)ccc1NC(C)c1nc(C(C)C)no1 (configuration not stated) | 89
CC(C)n1nccc1NC(=O)NCCc1nc2ccc(F)cc2n1C | -24.15
O=C(NC1CCCC1)C1CCN(c2cc(-n3ccnc3)ncn2)CC1 | -4.5
Cc1ncsc1CCN(C)Cc1ccc(CO)o1 | -28.69
Cc1ccc(N2CCCC(NCCS(C)(=O)=O)C2)nn1 (configuration not stated) | 2.432
O=C(CCCc1ccccc1)Nc1cnc(N2CCOCC2)nc1 | -16.01
c1cnc(NCc2noc3c2CN(C2CCOCC2)CC3)nc1 | -17.2
CCn1cnnc1C1CCN(C(=O)c2cc(OC)ccc2OC)CC1 | 101
COCCN1CC2(CCCN(c3ncnc4[nH]cnc34)C2)CCC1=O (configuration not stated) | 2.898
CCCN1CCCC1c1ccc(C(=O)N2CCOCC2)s1 (configuration not stated) | -8.147
O[C@H]1[C@H](NCCc2ccccn2)c2ccccc2C12CCNCC2 | 4.411
CC(C)N1CCC(NC(=O)NCc2cccnc2)C1 (configuration not stated) | -0.2987
CC(O)CN1CCN(Cc2coc(-c3ccc(Cl)cc3)n2)CC1 (configuration not stated) | 105.9
CC(C)Cc1cc(CNC(=O)C2CCCN(C(=O)N(C)C)C2)no1 (configuration not stated) | 1.053
Cn1cnc(S(=O)(=O)N2CCO[C@H]3[C@@H](OCC4CC4)CC[C@@H]32)c1 | -7.379
CC(C)c1nc(CN2CCCN(Cc3nnc(C4CC4)o3)CC2)no1 | 0.1522
COCC1c2nnn(C)c2CCN1C(=O)Cc1ccccn1 (configuration not stated) | 111.4
COc1cccc(CC(=O)N2CCC(c3ccn4nccc4n3)CC2)c1 | 113.7
Cc1nn(C)cc1-c1cc(C(=O)NCC(C)(C)c2ccccc2F)n[nH]1 | 89.7
O=C(CN1CCCCCC1)NCc1ccc2[nH]c(=O)[nH]c2c1 | 33.1

SMILES | Percent Effect [%]
CN1CCCC(NC(=O)c2ccc(C(=O)c3cc[nH]c3)cc2)C1 (configuration not stated) | 107.5
Cc1c(C(=O)NC2CC(C)(C)NC(C)(C)C2)cnn1-c1ccc(F)cc1 | -13.93
CN(Cc1c(Cl)ccc2cccnc12)CC(C)(CO)CO | 4.13
O=S(=O)(CCCn1cncn1)Cc1cccc(F)c1 | 2.155
CCc1nc(CC(=O)N2CCN(c3cnccn3)CC2)cs1 | 8.255
Cc1cnc2c(S(=O)(=O)NCC3CCS(=O)(=O)C3)cccc2c1 (configuration not stated) | -2.686
O=C(Nc1cnn(Cc2ccc(Cl)cc2)c1)N[C@@H]1C=C[C@H](CO)C1 | -9.454
Cn1cc(CN2CCC(CCC(=O)NCc3ccc(F)cc3)CC2)cn1 | -6.777
O=C(NC[C@H]1OC[C@@H]2CN(Cc3ccco3)CC[C@@H]21)c1cscn1.O=C(O)C(F)(F)F | 98.96
CC(=O)Nc1c(C)noc1/C=C\c1ccc(S(=O)(=O)NC2CC2)cc1 | 127.5
CC(C)c1nnc(NC(=O)N2CCN(C)CC2c2ccccc2)s1 (configuration not stated) | 2.354
CCn1cc(CNCc2ccc(C(=O)OC)cc2)c(C)n1 | 153.8
Clc1ccccc1C1CN(CCc2ccncc2)CCO1 (configuration not stated) | 118
CC(C)C(=O)N1Cc2ccccc2CC2(CCCN2C)C1 (configuration not stated) | 90.17
CC(C)CN1C(=O)CO[C@@H]2CN(C(=O)N3CCOCC3)C[C@H]21 | -11.7
Cl.O=C(O)[C@@H]1CCCN1c1nccc(Nc2ccccc2)n1 | 110.6
CCC(C)(O)CNc1ccc(S(=O)(=O)C(F)F)cc1 (configuration not stated) | -17.2
CC(NCc1ccc(F)cc1)c1ccc(OCC(=O)NC2CC2)cc1 (configuration not stated) | 13.29
O=C(O)C(F)(F)F.O=C(O)C(F)(F)F.c1cc(CN2CC[C@H]3CO[C@H](CN4CCOCC4)[C@H]3C2)cs1 | 117.2
Cc1nc(C)c2c(n1)CCN(Cc1ccco1)CC2 | -8.406
CC(C)c1nnc(NCc2ccsc2)o1 | -7.753
CC(C)CC(C)NCc1cccnc1N1CCOCC1 (configuration not stated) | 1.673

SMILES | Percent Effect [%]
Cl.Cl.O[C@@H]1C[C@@](CNCC2CC2)(COc2cccnc2)C[C@@H]1O | -8.613
CC(C)OCc1cccc(NC(=O)N2CCCC(CCC(N)=O)C2)c1 (configuration not stated) | -9.131
OC1CCN(C2CCN(Cc3cccc(Cn4cccn4)c3)CC2)CC1 | 19.22
CCc1cccc2cc(CN)c(=O)[nH]c12 | 94.88
Cc1cn(CC(=O)NC2CCN(S(C)(=O)=O)CC2)c2ccccc12 | -0.9919
CCC(Oc1ccc(N(C)S(C)(=O)=O)cc1)C(=O)N(C)C (configuration not stated) | -17.11
CC(C)C1CN(c2ncccn2)CCC(=O)N1Cc1ccc(F)cc1 (configuration not stated) | -1.405
CC(C)c1noc(CN(C)C(=O)c2ncn[nH]2)n1 | 4.654
CC(=O)N1CCC(c2cccc(NC3CCOCC3)n2)CC1 | 84.73
CCC(C)N(Cc1cc(C)n[nH]1)Cc1ccccc1Cl (configuration not stated) | 4.348
Cc1nc(C)n(CC2CCCCN2CCCS(=O)(=O)N(C)C)n1 (configuration not stated) | -10.86
CCOc1cccc(NC(=O)c2cc[nH]n2)n1 | 87.66
COc1cc2c(cc1OC)CN(Cc1ncccc1C(=O)O)CC2 | -6.886
COCCn1ccc(NC(=O)Nc2ccccn2)n1 | 7.746
O=C(CN1CCCC1Cn1cccn1)NC1CCN(C2CC2)CC1 (configuration not stated) | -5.086
CC(C)c1nn(C)c(N(C)C)c1CNCC(O)c1ccccc1F (configuration not stated) | -5.015
CC(C)c1nccn1C(C)C(=O)NC1CCOCC1 (configuration not stated) | -4.368
CCOC(=O)c1n[nH]cc1CN1CCOC(Cc2ccc(F)cc2)C1 (configuration not stated) | -1.908
Cc1nc(CN2CCC23CCN(Cc2ccco2)CC3)cs1 | 101.3
